From the supplement of paper PMC10849652
Of roughly 7,900 targets only a part is listed; those with a hit were picked by preference. About 0.6% of all pairs of compound and target were hits.

What was measured:
Experiment in all cases: log2 fold change, soluble protein after heating vs DMSO (PISA); higher = thermal stabilisation; K562 cells, 10 uM, 30 min; active = over 0.2 and 3.5 SD of the protein, either way, in both replicates (recomputed)
[1] = compound: CS(=O)(=O)c1ccc(-c2cnc(N)c(C(=O)Nc3ccccc3)n2)cc1
Summary of the method: (§1)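 Thermal stability values are relative to control samples and come from duplicates. They are expressed as log2 fold changes. For measurement, K562 cells (2×10^6 cells/mL) received 10 μM compound for 30 min, and aliquots were heated for 3 min over 48°C-58°C, pooled, and extracted at 4°C in PBS with 0.5% NP-40. Soluble protein, the supernatant after 21,000xg for 90 min, was quantified by TMTpro 16plex LC-MS/MS with equalised channel sums.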

crizotinib = compound: C[C@@H](Oc1cc(-c2cnn(C3CCNCC3)c2)cnc1N)c1c(Cl)ccc(F)c1Cl [crizotinib]
Summary of the method: as §1

[2] = compound: C[C@@H]1COCCN1C2=NC(=NC(=C2)C3(CC3)S(=O)(=O)C)C4=C5C=CNC5=CC=C4
Summary of the method: as §1

[3] = compound: C[C@H](C1=CC=C(C=C1)C(=O)NC2=C3C=CNC3=NC=C2)N
Summary of the method: as §1

duvelisib = compound: C[C@H](Nc1ncnc2nc[nH]c12)c1cc2cccc(Cl)c2c(=O)n1-c1ccccc1 [duvelisib]
Summary of the method: as §1

gandotinib = compound: Cc1cc(Nc2cc(CN3CCOCC3)c3nc(C)c(Cc4ccc(Cl)cc4F)n3n2)n[nH]1 [gandotinib]
Summary of the method: as §1

tozasertib = compound: Cc1cc(Nc2cc(N3CCN(C)CC3)nc(Sc3ccc(NC(=O)C4CC4)cc3)n2)n[nH]1 [tozasertib]
Summary of the method: as §1

[4] = compound: Cc1cc(SCc2sc(-c3ccc(C(F)(F)F)cc3)nc2C)ccc1OCC(=O)O
Summary of the method: as §1

doramapimod = compound: Cc1ccc(-n2nc(C(C)(C)C)cc2NC(=O)Nc2ccc(OCCN3CCOCC3)c3ccccc23)cc1 [doramapimod]
Summary of the method: as §1

ispinesib = compound: Cc1ccc(C(=O)N(CCCN)[C@@H](c2nc3cc(Cl)ccc3c(=O)n2Cc2ccccc2)C(C)C)cc1 [ispinesib]
Summary of the method: as §1

bafetinib = compound: Cc1ccc(NC(=O)c2ccc(CN3CC[C@H](N(C)C)C3)c(C(F)(F)F)c2)cc1Nc1nccc(-c2cncnc2)n1 [bafetinib]
Summary of the method: as §1

[5] = compound: Cc1cccc(CC(=O)N2CCc3c2ccc(-c2cn(C)c4ncnc(N)c24)c3F)n1
Summary of the method: as §1

nilotinib = compound: Cc1cn(-c2cc(NC(=O)c3ccc(C)c(Nc4nccc(-c5cccnc5)n4)c3)cc(C(F)(F)F)c2)cn1 [nilotinib]
Summary of the method: as §1

[6] = compound: Cc1nc(Nc2n[nH]c3c2CN(C(=O)N[C@H](CN(C)C)c2ccccc2)C3(C)C)c2sccc2n1
Summary of the method: as §1

dasatinib = compound: Cc1nc(Nc2ncc(C(=O)Nc3c(C)cccc3Cl)s2)cc(N2CCN(CCO)CC2)n1 [dasatinib]
Summary of the method: as §1

[7] = compound: Cc1ncc(-c2ccnc(Nc3ccc(S(C)(=O)=O)cc3)n2)n1C(C)C
Summary of the method: as §1

[8] = compound: Cn1cc(-c2ccc3c(c2)CCN3C(=O)Cc2cccc(C(F)(F)F)c2)c2c(N)ncnc21
Summary of the method: as §1

[9] = compound: Cn1cc(-c2ccc3nnc(C(F)(F)c4ccc5ncccc5c4)n3n2)cn1
Summary of the method: as §1

tipifarnib = compound: Cn1cncc1[C@@](N)(c1ccc(Cl)cc1)c1ccc2c(c1)c(-c1cccc(Cl)c1)cc(=O)n2C [tipifarnib]
Summary of the method: as §1

mubritinib = compound: FC(F)(F)c1ccc(/C=C/c2nc(COc3ccc(CCCCn4ccnn4)cc3)co2)cc1 [mubritinib]
Summary of the method: as §1

Measured: log2 fold change

CSNK2A1 (UniProt P68400)
inactive: [1] 0.055 | crizotinib -0.04 | [2] 0.016 | [3] -0.17 | duvelisib 0.01 | gandotinib 0.043 | tozasertib -0.004 | [4] 0.005 | doramapimod -0.022 | ispinesib 0.029 | bafetinib -0.02 | [5] -0.073 | nilotinib 0.032 | [6] 0.019 | dasatinib -0.03 | [7] -0.055 | [8] -0.019 | [9] 0.035 | tipifarnib 0.03 | mubritinib -0.019

CPT1A (UniProt P50416)
Chain of UniProt P50416 (P50416 whole entry, looked up): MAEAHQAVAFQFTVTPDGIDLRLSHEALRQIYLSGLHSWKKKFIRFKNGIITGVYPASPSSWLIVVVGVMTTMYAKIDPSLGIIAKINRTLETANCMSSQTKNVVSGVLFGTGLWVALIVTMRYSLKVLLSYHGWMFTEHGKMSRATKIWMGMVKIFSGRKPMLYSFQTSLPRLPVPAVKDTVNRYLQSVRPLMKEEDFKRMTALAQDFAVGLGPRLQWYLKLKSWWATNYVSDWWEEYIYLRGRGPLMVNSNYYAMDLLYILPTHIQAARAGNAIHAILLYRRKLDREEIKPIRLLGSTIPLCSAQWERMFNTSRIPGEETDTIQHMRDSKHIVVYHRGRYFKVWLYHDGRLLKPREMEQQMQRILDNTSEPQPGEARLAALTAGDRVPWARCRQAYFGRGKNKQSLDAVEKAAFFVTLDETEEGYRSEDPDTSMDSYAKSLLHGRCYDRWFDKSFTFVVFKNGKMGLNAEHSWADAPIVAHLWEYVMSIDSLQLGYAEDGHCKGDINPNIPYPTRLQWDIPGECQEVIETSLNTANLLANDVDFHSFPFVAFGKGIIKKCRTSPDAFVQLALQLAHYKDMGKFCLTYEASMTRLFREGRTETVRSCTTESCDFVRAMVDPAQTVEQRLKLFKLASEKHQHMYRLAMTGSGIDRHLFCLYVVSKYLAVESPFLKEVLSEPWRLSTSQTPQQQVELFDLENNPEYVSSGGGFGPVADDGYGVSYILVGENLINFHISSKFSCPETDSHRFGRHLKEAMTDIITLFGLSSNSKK
inactive: [1] 0.043 | [2] 0.02 | [3] 0.047 | duvelisib 0.022 | gandotinib 0.211 | tozasertib 0.161 | [4] 0.079 | doramapimod 0.012 | ispinesib 0.322 | bafetinib 0.171 | [5] 0.006 | nilotinib 0.058 | [6] 0.021 | dasatinib -0.042 | [7] -0.107 | [8] -0.024 | [9] -0.036 | tipifarnib 0.187 | mubritinib -0.05
active: crizotinib 0.546

CDK11B (UniProt P21127)
inactive: [1] 0.025 | [2] 0.052 | [3] 0.166 | duvelisib 0.099 | gandotinib 0.105 | tozasertib 0.018 | [4] 0.007 | doramapimod 0 | ispinesib 0.022 | bafetinib 0.027 | [5] -0.009 | nilotinib 0.106 | [6] -0.038 | dasatinib 0.014 | [7] -0.036 | [8] 0.007 | [9] 0.228 | tipifarnib 0.104 | mubritinib 0.085
active: crizotinib 1.24

CNDP2 (UniProt Q96KP4)
inactive: [1] 0.03 | crizotinib -0.061 | [2] 0.102 | [3] -0.067 | duvelisib 0.02 | gandotinib 0.072 | tozasertib -0.02 | [4] 0.015 | doramapimod 0.018 | ispinesib -0.099 | bafetinib -0.03 | [5] 0.006 | nilotinib 0.045 | [6] -0.015 | dasatinib -0.031 | [7] -0.041 | [8] 0.066 | [9] 0.032 | tipifarnib -0.067 | mubritinib 0.101

CDC123 (UniProt O75794)
Chain of UniProt O75794 (O75794 whole entry, looked up): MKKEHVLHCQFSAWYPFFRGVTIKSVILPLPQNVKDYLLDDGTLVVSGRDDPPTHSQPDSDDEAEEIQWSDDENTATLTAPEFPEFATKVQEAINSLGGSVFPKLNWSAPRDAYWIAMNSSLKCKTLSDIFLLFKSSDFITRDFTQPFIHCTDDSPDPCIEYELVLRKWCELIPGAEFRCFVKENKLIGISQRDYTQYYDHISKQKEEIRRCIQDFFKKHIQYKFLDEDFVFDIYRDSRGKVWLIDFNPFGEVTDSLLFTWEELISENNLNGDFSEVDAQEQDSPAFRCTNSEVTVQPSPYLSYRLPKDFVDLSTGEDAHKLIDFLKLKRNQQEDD
inactive: [1] -0.001 | [2] 0.074 | [3] -0.032 | duvelisib 0.159 | gandotinib 0.044 | tozasertib -0.049 | [4] 0.115 | doramapimod 0.003 | ispinesib 0.013 | bafetinib 0.015 | [5] -0.013 | nilotinib -0.084 | [6] 0.079 | dasatinib -0.032 | [7] 0.018 | [8] 0.029 | [9] -0.04 | tipifarnib -0.031 | mubritinib -0.006
active: crizotinib -0.246

CLUH, A0A494C0R8
inactive: [1] 0.055 | [2] 0.205 | [3] 0.037 | gandotinib -0.214 | tozasertib -0.11 | [4] -0.031 | doramapimod 0.113 | ispinesib -0.028 | bafetinib 0.016 | [5] -0.445 | nilotinib 0.264 | [6] 0.015 | dasatinib -0.051 | [7] 0 | [8] -0.018 | tipifarnib 0.145 | mubritinib 0.072
active: crizotinib -0.575 | duvelisib 0.646 | [9] 0.532

CBX1 (UniProt P83916)
Chain of UniProt P83916 (P83916 whole entry, looked up): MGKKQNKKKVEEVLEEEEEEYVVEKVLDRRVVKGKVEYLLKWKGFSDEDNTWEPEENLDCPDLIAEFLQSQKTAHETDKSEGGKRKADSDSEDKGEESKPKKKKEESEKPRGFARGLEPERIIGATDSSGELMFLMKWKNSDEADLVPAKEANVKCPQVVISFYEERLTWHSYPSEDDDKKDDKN
inactive: [1] -0.03 | crizotinib 0.001 | [2] 0.043 | [3] -0.08 | duvelisib -0.006 | gandotinib 0.004 | tozasertib 0.06 | [4] -0.056 | doramapimod 0.105 | ispinesib 0.04 | bafetinib -0.037 | [5] -0.025 | nilotinib 0.141 | [6] -0.089 | dasatinib 0.084 | [7] -0.003 | [8] -0.034 | [9] 0.011 | tipifarnib -0.039 | mubritinib 0.066

CS (UniProt O75390)
Chain of UniProt O75390 (O75390 whole entry, looked up): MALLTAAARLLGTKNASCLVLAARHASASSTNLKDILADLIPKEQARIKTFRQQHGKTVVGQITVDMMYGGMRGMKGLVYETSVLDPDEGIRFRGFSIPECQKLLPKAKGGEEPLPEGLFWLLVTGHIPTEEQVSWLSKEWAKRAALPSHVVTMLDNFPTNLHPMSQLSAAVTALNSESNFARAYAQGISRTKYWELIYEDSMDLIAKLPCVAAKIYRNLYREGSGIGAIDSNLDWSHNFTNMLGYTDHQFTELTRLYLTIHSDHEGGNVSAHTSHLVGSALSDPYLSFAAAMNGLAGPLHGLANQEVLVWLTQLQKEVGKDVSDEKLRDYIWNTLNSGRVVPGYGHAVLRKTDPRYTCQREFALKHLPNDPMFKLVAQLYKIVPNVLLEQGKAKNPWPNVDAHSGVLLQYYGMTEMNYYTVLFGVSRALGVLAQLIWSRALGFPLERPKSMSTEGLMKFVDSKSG
inactive: [1] 0.044 | crizotinib -0.122 | [2] 0.072 | [3] -0.034 | duvelisib 0.059 | gandotinib -0.037 | tozasertib 0.027 | [4] 0.061 | doramapimod 0.017 | ispinesib -0.157 | bafetinib 0.013 | [5] -0.061 | nilotinib 0.011 | [6] -0.051 | dasatinib -0.131 | [7] -0.097 | [8] 0.075 | [9] 0.083 | tipifarnib -0.033 | mubritinib 0.015

CIT isoform 4 (UniProt O14578)
Chain of UniProt O14578 (O14578 whole entry, looked up): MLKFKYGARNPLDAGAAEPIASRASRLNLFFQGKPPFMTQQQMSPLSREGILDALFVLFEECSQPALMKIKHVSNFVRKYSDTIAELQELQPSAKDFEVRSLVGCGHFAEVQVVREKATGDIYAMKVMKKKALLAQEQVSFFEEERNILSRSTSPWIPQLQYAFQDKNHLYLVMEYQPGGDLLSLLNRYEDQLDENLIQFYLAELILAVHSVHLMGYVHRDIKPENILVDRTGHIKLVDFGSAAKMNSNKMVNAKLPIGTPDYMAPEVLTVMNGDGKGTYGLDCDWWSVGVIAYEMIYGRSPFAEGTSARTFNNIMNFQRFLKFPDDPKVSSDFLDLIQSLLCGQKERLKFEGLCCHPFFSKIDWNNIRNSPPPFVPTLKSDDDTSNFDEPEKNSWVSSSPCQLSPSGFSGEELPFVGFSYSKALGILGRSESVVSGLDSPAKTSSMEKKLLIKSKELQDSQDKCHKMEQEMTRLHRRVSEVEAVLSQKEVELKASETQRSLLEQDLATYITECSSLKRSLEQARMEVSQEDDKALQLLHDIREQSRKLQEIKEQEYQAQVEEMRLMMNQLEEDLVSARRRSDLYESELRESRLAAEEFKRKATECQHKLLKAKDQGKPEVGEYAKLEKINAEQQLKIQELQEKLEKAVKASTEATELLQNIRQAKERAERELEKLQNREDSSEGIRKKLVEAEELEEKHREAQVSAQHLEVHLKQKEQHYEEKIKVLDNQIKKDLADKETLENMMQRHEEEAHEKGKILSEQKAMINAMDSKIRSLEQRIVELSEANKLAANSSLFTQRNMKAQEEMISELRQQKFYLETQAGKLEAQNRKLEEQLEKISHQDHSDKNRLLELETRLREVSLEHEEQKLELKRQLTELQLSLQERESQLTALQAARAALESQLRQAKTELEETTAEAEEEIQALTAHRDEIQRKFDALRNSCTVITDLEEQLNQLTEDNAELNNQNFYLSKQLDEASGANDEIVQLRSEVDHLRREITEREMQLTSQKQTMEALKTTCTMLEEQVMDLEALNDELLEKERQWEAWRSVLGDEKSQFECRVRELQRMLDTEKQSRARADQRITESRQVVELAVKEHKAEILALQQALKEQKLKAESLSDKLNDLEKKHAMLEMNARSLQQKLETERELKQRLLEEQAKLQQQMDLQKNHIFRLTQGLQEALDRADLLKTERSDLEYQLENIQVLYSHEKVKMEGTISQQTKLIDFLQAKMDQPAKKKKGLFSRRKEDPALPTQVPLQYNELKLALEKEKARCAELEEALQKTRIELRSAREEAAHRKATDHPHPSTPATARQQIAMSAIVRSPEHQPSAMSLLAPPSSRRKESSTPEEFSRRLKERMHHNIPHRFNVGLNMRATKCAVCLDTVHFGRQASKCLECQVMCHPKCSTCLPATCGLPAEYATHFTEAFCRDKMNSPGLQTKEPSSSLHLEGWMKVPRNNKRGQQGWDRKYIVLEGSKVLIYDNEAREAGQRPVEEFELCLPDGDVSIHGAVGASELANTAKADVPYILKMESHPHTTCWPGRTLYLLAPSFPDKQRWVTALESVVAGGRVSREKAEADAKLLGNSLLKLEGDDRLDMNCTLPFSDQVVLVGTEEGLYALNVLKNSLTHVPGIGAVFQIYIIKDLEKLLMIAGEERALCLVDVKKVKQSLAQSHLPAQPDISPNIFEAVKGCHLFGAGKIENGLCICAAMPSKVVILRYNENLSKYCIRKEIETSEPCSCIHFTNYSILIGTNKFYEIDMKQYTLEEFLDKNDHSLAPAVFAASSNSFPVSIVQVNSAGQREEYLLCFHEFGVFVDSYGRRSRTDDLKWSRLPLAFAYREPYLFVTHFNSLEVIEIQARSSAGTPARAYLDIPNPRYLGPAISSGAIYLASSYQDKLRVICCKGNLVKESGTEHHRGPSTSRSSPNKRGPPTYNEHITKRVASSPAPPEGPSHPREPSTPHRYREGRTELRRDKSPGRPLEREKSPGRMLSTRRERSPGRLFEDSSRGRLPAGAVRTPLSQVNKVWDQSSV
inactive: [1] -0.023 | crizotinib -0.077 | [2] -0.013 | [3] 0.08 | duvelisib 0.064 | gandotinib -0.001 | tozasertib 0.093 | [4] -0.033 | doramapimod 0.026 | ispinesib 0.072 | bafetinib -0.01 | [5] 0.07 | nilotinib -0.049 | [6] -0.065 | dasatinib -0.064 | [7] -0.03 | [8] 0.006 | [9] -0.075 | tipifarnib -0.009 | mubritinib 0.031

CHD4 isoform 2 (UniProt Q14839)
inactive: [1] -0.02 | crizotinib -0.08 | [2] 0.098 | [3] 0.057 | duvelisib -0.021 | gandotinib -0.009 | tozasertib 0.233 | [4] 0.186 | doramapimod 0.014 | ispinesib -0.05 | bafetinib 0.068 | [5] -0.018 | nilotinib -0.143 | [6] -0.267 | dasatinib -0.059 | [7] -0.137 | [8] -0.063 | [9] -0.002 | tipifarnib -0.083 | mubritinib -0.06

CDC42BPA isoform 6 (UniProt Q5VT25)
inactive: [1] 0.03 | [2] -0.016 | duvelisib 0.145 | gandotinib -0.148 | tozasertib -0.048 | [4] 0.002 | doramapimod 0.071 | ispinesib -0.049 | bafetinib 0.051 | [5] 0.102 | nilotinib 0.28 | dasatinib -0.254 | [7] 0.135 | [8] 0.036 | [9] 0.008 | tipifarnib -0.185 | mubritinib 0.037
active: crizotinib -0.477 | [3] -0.596 | [6] -0.682

CDK5RAP1 (UniProt Q96SZ6)
inactive: [1] 0.005 | crizotinib 0.041 | [2] 0.033 | [3] 0.031 | duvelisib -0.006 | gandotinib 0.033 | tozasertib 0.003 | [4] -0.025 | doramapimod 0.05 | ispinesib 0.048 | bafetinib -0.052 | [5] -0.058 | nilotinib 0 | [6] -0.008 | dasatinib 0.175 | [7] -0.006 | [8] 0.044 | [9] 0.017 | tipifarnib 0.031 | mubritinib -0.03

CBR1 (UniProt P16152)
inactive: [1] 0.006 | crizotinib 0.048 | [2] 0.052 | [3] -0.163 | duvelisib 0.038 | gandotinib 0.034 | tozasertib -0.025 | [4] -0.024 | doramapimod 0.003 | ispinesib 0.194 | bafetinib 0 | [5] 0.011 | nilotinib -0.012 | [6] 0.003 | dasatinib -0.02 | [7] 0.022 | [8] 0.081 | [9] -0.031 | tipifarnib -0.044 | mubritinib -0.01

COX20 isoform 2 (UniProt Q5RI15)
inactive: [1] -0.043 | crizotinib 0.063 | [2] -0.098 | [3] 0.01 | duvelisib -0.017 | gandotinib -0.385 | tozasertib 0.022 | [4] -0.001 | doramapimod -0.001 | ispinesib -0.017 | bafetinib -0.072 | [5] -0.241 | nilotinib 0.017 | [6] 0.012 | dasatinib 0.049 | [7] 0.009 | [8] -0.044 | [9] 0.023 | tipifarnib -0.069 | mubritinib -0.092

CLASP2 isoform 3 (UniProt O75122)
Chain of UniProt O75122 (O75122 whole entry, looked up): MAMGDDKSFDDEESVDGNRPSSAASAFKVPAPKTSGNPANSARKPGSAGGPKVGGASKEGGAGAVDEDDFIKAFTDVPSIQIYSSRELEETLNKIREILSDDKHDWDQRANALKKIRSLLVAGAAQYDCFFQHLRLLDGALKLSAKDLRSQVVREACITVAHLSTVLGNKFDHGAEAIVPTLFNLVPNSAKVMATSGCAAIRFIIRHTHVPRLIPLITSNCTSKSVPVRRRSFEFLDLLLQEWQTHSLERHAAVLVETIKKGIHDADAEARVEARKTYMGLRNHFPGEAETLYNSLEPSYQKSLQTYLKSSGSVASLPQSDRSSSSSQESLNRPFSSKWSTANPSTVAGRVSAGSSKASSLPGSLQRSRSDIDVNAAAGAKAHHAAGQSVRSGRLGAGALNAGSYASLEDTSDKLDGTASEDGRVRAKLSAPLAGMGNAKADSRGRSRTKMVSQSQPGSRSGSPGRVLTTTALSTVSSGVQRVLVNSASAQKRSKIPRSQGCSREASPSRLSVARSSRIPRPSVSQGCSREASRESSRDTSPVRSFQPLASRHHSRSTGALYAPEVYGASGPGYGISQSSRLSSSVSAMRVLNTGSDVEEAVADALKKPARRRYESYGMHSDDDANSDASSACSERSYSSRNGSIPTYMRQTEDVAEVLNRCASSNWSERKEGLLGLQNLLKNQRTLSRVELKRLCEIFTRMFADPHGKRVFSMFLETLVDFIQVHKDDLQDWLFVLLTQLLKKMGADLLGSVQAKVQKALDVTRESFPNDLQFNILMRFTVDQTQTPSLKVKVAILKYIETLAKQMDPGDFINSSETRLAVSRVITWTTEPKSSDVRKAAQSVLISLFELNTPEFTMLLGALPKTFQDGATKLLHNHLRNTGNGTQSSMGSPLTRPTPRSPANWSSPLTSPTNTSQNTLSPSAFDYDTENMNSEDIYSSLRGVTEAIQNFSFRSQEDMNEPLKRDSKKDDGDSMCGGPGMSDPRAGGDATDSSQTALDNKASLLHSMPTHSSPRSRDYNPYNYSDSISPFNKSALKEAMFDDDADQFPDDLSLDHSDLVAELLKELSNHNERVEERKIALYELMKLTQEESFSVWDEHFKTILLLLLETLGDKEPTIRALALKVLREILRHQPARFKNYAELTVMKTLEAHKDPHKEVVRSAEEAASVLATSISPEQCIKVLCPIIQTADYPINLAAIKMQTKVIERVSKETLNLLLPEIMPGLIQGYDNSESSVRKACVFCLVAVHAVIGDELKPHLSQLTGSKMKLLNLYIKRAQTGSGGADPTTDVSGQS
inactive: [1] -0.035 | crizotinib -0.201 | [2] 0.044 | [3] -0.029 | duvelisib 0.047 | tozasertib -0.06 | [4] 0.074 | doramapimod -0.007 | ispinesib -0.054 | bafetinib 0.016 | [5] 0.058 | nilotinib -0.067 | dasatinib -0.175 | [7] -0.188 | [8] 0.013 | [9] 0.012 | tipifarnib -0.089 | mubritinib 0.022
active: gandotinib -0.314 | [6] -0.279
